Some of the results follow. Values without a mark were called inactive. Rule as the data show it: active = inhibition above about 32%; inactive = the rest.
Target: Mu-type opioid receptor (Homo sapiens) + Delta-type opioid receptor (Homo sapiens) (UniProt P35372+P41143)
Assay: OPRM1-OPRD1 heterodimer inverse agonism – cell-based, luminescence, confirmation (AID 504900);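 also: 0% = cells with DMSO and 100% = wells lacking cells with DMSO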
Conditions: cells expressing OPRM1/OPRD1 heterodimer, at 9.3 µM, stronger effect = higher value

Mu-type opioid receptor (Homo sapiens) + Delta-type opioid receptor (Homo sapiens), sequence (P35372 whole entry, looked up): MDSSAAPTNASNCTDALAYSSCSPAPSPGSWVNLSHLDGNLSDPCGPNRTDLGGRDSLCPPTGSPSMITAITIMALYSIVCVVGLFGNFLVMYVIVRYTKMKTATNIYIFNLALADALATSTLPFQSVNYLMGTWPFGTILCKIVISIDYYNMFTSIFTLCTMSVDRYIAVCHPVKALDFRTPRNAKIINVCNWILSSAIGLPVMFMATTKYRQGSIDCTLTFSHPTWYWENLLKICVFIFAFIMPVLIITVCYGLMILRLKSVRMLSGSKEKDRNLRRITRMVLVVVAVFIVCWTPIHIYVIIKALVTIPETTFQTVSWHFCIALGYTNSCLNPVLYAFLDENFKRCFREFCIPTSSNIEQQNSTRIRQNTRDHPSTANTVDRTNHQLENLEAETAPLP
Mu-type opioid receptor (Homo sapiens) + Delta-type opioid receptor (Homo sapiens), sequence (P41143 whole entry, looked up): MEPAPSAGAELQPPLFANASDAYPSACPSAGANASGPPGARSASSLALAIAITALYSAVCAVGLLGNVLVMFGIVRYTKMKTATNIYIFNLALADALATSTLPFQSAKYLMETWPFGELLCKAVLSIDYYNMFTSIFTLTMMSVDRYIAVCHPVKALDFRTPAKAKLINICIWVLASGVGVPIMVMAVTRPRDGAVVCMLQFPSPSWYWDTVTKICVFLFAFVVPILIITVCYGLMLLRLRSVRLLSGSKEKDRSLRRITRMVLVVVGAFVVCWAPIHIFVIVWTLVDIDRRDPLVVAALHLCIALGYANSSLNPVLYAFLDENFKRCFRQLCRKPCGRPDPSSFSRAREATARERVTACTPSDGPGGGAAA

Compound | inhibition
CCOC(=O)c1c(N)n(CCN2CCOCC2)c2nc3ccccc3nc12 | 3.09%
CC1=CC(=Cc2sc3ccccc3[n+]2C)C=C(C)O1 | -2.66%
